# According to PubChem BioAssay (NCI):
# About 83,000 compounds went through this panel and 20% of them were active in at least one assay; those are over-represented in the sample as a whole.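 Percent growth is the endpoint: 0 to 100 indicates growth inhibition (40 means 60% inhibition), 0 means no net growth, and negative values indicate cell death.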 Activity calls are given as the source filed them.
# System: A498 renal
# Test: NCI-60 one-dose screen, 48 h (100 = growth as untreated, 0 = no growth, -100 = all killed)
# Conditions: 10 µM unless noted
# Protocol: Growth inhibition of the A498 human tumor cell line is measured as a screen for anti-cancer activity. Cells are grown in 96 well plates and exposed to the test compound for 48 hours. Compounds are tested at a single concentration, which is 10^-5 M for most compounds. The reported endpoint is percent growth (GI% or GIPRCNT), where numbers from 0 - 100% represent growth inhibition, and numbers from -100% - 0 represent cell death. For example, a value of 40 represents 60% growth inhibition. A value of 0 means no net growth occurred over the course of the experiment. A value of -40 indicates 40% of cells at the beginning of the experiment died by the end of the experiment. A value of -100 means all cells are dead at the end of the experiment.
# NCI-60 Human Tumor Cell Lines Screen was performed using the standard one-dose NCI protocol, which is described in more detail at https://dtp.cancer.gov/discovery_development/nci-60/default.htm.
# Compounds with GIPRCNT values below 10 were considered active. Activity score was based on GIPRCNT using the following formula: […]
# Score is 0 for GIPRCNT values of 100 or above, 50 for GIPRCNT values of 0, and 100 for GIPRCNT values of -100.
row,SMILES,growth
1,COc1ccc2c(c1)cn1c3ccc(OC)cc3[nH]c(=O)c21,41.2% (inactive)
2,O=C(Nc1cccc(-n2cc(-c3ccncc3)c(-c3ccc(Cl)c(O)c3)n2)c1)Nc1ccc(Cl)c(C(F)(F)F)c1,11.1% (inactive)
3,Cc1ccc(S(=O)(=O)Nc2c(Br)cc(Br)cc2C(N)=O)cc1,107% (inactive)
4,CCCCN(CCCC)C(=O)CC,97.7% (inactive)
5,OB(O)c1cccc(-c2nc3ccc4[nH]ncc4c3c3c2CCCC3)c1F,12.7% (inactive)
6,C=C1CCC2C3(C)COC(C)(C)OC3CCC2(C)C1C/C=C1/C(=O)OCC1Oc1ccccc1OC (stereo not given),110% (inactive)
7,COc1ccc(-n2c(=O)sc3c(Cl)nc(C)nc32)c(OC)c1,91.1% (inactive)
8,C=C1CCC[C@]2(C)CCC[C@H](C)[C@@H](OC(C)=O)[C@@H]3OC(=O)C(=C)[C@@H]3C[C@H]1O2,68.7% (inactive)
9,CCOC(=O)/C(C#N)=C1/C(=O)Nc2ccccc21,132% (inactive)
10,COc1ccc(S(=O)(=O)Nc2cc(/C=C\c3cc(OC)c(OC)c(OC)c3)cc(OC)c2OC)cc1,-11.5% (active)
11,COc1ccc(-c2c(N)n[nH]c2-c2cc(OC)c3c(c2)OCCO3)cc1,71.4% (inactive)
12,Cc1cc(C(C)(C)C)ccc1S,92.8% (inactive)
13,Cn1ccc(Nc2nccc(Oc3ccc(C(=O)Nc4cccc(F)c4)c(Cl)c3)n2)c1,46.9% (inactive)
14,OCCCCCCNc1ncnc2cc(Cl)ccc12,104% (inactive)
15,CCc1ccc(-c2ccc(=O)n(-c3ccc(S(N)(=O)=O)cc3)n2)cc1,40.3% (inactive)
16,O=C(Nc1ccc2c(c1)OCO2)C(=O)c1c[nH]c2cc(F)ccc12,55% (inactive)
17,CC(C)OC(=O)N1CCOCC1,90.3% (inactive)
18,C=CCn1c2ccccc2c2c3c(c4c5ccccc5n(CC=C)c4c21)C(=O)N(O)C3=O,23.7% (inactive)
19,O=C1/C(=C/c2ccccc2)CN(C(=O)CCN2CCC(=NO)CC2)C/C1=C\c1ccccc1,80% (inactive)
20,Cn1c(=O)c2[nH]c(C3CC=CCC3)nc2n(C)c1=O (stereo not given),105% (inactive)

row,SMILES,growth
1,Cc1ccc(S(=O)(=O)/C(=C\c2ccc(Cl)cc2)C(=O)c2ccccc2)cc1,99.4% (inactive)
2,O=C(O)c1cn(C2CC2)c2cc(N3CCN(C(=O)/C=C/c4ccc(Cl)cc4)CC3)c(F)cc2c1=O,29% (inactive)
3,FC(F)(F)c1cccc(-c2cn3c(ccc4ccccc43)n2)c1,94.9% (inactive)
4,CNC(=S)NNC(=O)C1CC1,109% (inactive)
5,O=[N+]([O-])c1cccc(-c2nc3sccn3c2-c2ccnc(NCCCNS(=O)(=O)c3ccc(Cl)cc3)n2)c1,68% (inactive)
6,COc1ccc(-c2cn(-c3cccc(C(=O)/C=C/c4cc(OC)c(OC)c(OC)c4)c3)c(=O)[nH]2)cc1OC,90.3% (inactive)
7,COc1ccc(/C(C#N)=C/c2cc(OC)c(OC)c(OC)c2)cc1,33.6% (inactive)
8,COc1ccc(-c2ccc(-c3ccc(C(=N)N)s3)s2)cc1Cl,65.3% (inactive)
9,CCCCN(CCCC)C(=N)c1ccnc2ccccc12,90.6% (inactive)
10,O=C(NCCNc1nccc(-n2ccc3cccnc32)n1)c1ccc(C(F)(F)F)cc1,108% (inactive)
11,COc1cc2c(cc1OCCCCCn1c3ccccc3c3ccccc31)N=C[C@@H]1CCCN1C2=O,-51.8% (active)
12,COc1ccc(-c2nc(-c3nc4cc(C)c(C)cc4[nH]3)cc3c2[nH]c2ccccc23)cc1,93.6% (inactive)
13,O=C(/C=C/c1c[nH]c2ccccc12)c1ccc(O)c(CN2CCN(c3ccc(F)cc3)CC2)c1,98.5% (inactive)
14,Cc1nc2c3c(ncn2n1)Oc1c(c(=O)[nH]c2ccccc12)C3c1ccc(Cl)cc1 (stereo not given),95.4% (inactive)
15,O=S(=O)(NCCNc1nccc(-c2c(-c3cccc(O)c3)nc3sccn23)n1)c1ccc(F)cc1,76.4% (inactive)
16,CN(C)CCOC(=O)Nc1ccccc1Cl,112% (inactive)
17,Cc1ccc(S(=O)(=O)n2cc(C(=O)C(=O)N3CCOCC3)c3ccccc32)cc1,118% (inactive)
18,O=C(C1=Cc2cc3ccccc3n2Cc2cnnn21)c1ccccc1,71.7% (inactive)
19,c1ccc(Nc2nc(Nc3ccccc3)nc(Nc3ccccc3)n2)cc1,79% (inactive)
20,CCCCCCCC[C@@H](O)CC(=O)N[C@@H](CC(N)=O)C(=O)N[C@@H](CCC(N)=O)C(=O)N[C@@H](CC(=O)c1cc(C)cc(O)c1C(=O)c1c(O)cccc1O)CC(C)C,-3.25% (active)
